# Bioassay records (PubChem)
# Wnt bcat act: Wnt/beta-catenin pathway activation | activation, % at 9.35 µM | Wnt/beta-catenin reporter cell assay, activator, plate reader | 300,000 compounds, 1.2% hits; in the data active means activation above about 30%, passing the limit was not always enough;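 further: 0% = neutral control wells and 100% = positive control wells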
# HSF-1 act: increases HSF-1 driven luciferase reporter signal. NIH3T3-HGL HSF-1 luciferase reporter, MG132, 8 h; 100% = twice DMSO control signal. activation, % at 9 µM. 300,000 compounds, 1.7% hits. AID 504408;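 active means mean replicate activation of at least 50% with a set share of replicates each reaching 50%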;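 further: 0% = median of the neutral control wells and 100% = twice that signal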
# HSF1 inhib: HSF1 inhibition; NIH3T3-HGL HSE-luciferase, MG132-induced, luminescence 8 h; active compounds read low; activity change, negative = inhibition, % at 7.5 µM (by protocol); 300,000 compounds, 0.77% hits; AID 2098;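 active means more than half of replicate wells show activity change below -50%, luminescence cut by over half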;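 further: luciferase reports HSF-1 transcriptional activity via heat shock element; 0% = median of DMSO wells and -100% = zero luminescence signal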
# SMARCA2 act: increases SMARCA2 function in MMTV reporter cells | MG213 cells, MMTV-luciferase reporter, dexamethasone, overnight | AID 652017 | activation, % at 9.1 µM | 370,000 compounds, 1% hits; in the data active means activation above about 7.8%;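 further: 0% = vehicle wells and 100% = reference activator wells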
# esBAF inh: blocks esBAF chromatin remodeling in mouse ES cells | reporter increase, % at 12.5 µM | Bmi1-luciferase knock-in reporter, 24 h; 100% = twice the neutral-well signal | 350,000 compounds, 2% hits; in the data active means activation above about 40%;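 further: 0% = median of the plate's neutral control wells and 100% = double that signal; a rise in the Bmi1 reporter signal indicates esBAF inhibition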
# MITF act: increases MITF-driven TRPM1 promoter luciferase signal | 300,000 compounds, 0.75% hits | activation, % at 12.5 µM | SK-MEL-5 TRPM1-promoter luciferase, 24 h; % of positive control, neutral wells = 0 | AID 588334;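 active means mean activation of at least 80% with every replicate also reaching 80%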;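 further: 0% = neutral control wells and 100% = parthenolide positive control wells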
# SMARCA2 act conf: SMARCA2 activation, confirmation screen. shares compounds with SMARCA2 act. MG213 cells, MMTV-luciferase with dexamethasone, luminescence, overnight; MG213 cells expressing E1A, Rb sequestered; DMSO wells 0%, reference activator 100%. activation, % at 9.1 µM. 3,500 compounds, 30% hits. AID 652260;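 active means activation above its plate's cutoff, the mean activation of tested wells plus 3 SD, cut at about 7.9% in these data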
# GAL4-VP16 Luc: GAL4-VP16 reporter activation counter-screen; shares compounds with SMARCA2 act; HEK293 GAL4-VP16 pG5luc reporter, luciferase luminescence; scaled: DMSO wells 0%, SAHA wells 100%; activation, % at 9.1 µM; 3,500 compounds, 41% hits;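 active means activation above the solvent-only control well mean plus 3 SD, averaged across control plates, cut at about 5.2% in these data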
# * = called active by the depositor; ? = inconclusive; . = no result given; ! = repeats disagree. An excerpt weighted towards active compounds, which were near 4.3% of everything screened.
SMILES,Wnt bcat act,HSF-1 act,HSF1 inhib,SMARCA2 act,esBAF inh,MITF act,SMARCA2 act conf,GAL4-VP16 Luc
CN(C)C(=O)C[C@H]1CC[C@@H]2[C@H](COC[C@@H](O)CN2C(=O)c2ccncc2)O1,.,.,.,.,-5,.,.,.
O=C(N/N=C/C(Br)=C\c1ccccc1)c1ccco1,1,108*,110,9.4*,.,.,7,17*
CN1C(=S)SC2CS(=O)(=O)CC21C (stereo unspecified),0,-4,5,12*,.,.,-3,-1
CC(C)NC(=O)NCC[C@H]1CC[C@H](NC(=O)Nc2ccccc2)[C@@H](CO)O1,.,.,.,.,-6,.,.,.
CC(=O)c1cccc(Nc2cc(C)nc3ccc(C)cc23)c1,2,-5,-2,11*,.,-10,1,0
C[C@@H]1CN([C@H](C)CO)C(=O)c2cc(C#Cc3ccccc3)cnc2O[C@@H]1CN(C)C(=O)CN(C)C,.,.,.,.,2,.,.,.
O=C1NC(=Nc2ccc(O)cc2)S/C1=C/c1ccco1,0,6,2,-4,7,-12,.,.
Cc1csc(NC(=O)CN2C(=O)c3ccccc3C2=O)c1C(N)=O,1,-12,-5,9.1*,.,.,5,1
CC(C)NC(=O)N(C)C[C@H]1Oc2ccc(NS(=O)(=O)c3cn(C)cn3)cc2C(=O)N([C@H](C)CO)C[C@H]1C,.,.,.,.,-3,.,.,.
CCCS(=O)(=O)Nc1ccc(Nc2c3ccccc3nc3ccccc23)c(OC)c1,-2,.,.,15*,.,.,24*,3
O=C(C[C@H]1CC[C@@H](NC(=O)C2CC2)[C@H](CO)O1)Nc1ccccc1,.,.,.,.,-1,.,.,.
CCCC(=O)Nc1ccc2c(c1)C(=O)N(C)C[C@H](OC)[C@H](C)CN(C(=O)CC1CC1)[C@H](C)CO2,.,.,.,.,-2,.,.,.
C[C@H]1CN([C@@H](C)CO)C(=O)c2cccc(NC(=O)C3CCCCC3)c2O[C@@H]1CN(C)C(=O)NC1CCCCC1,.,.,.,.,4,.,.,.
COc1cc(O)c2c(=O)c3c(OC)c(O)ccc3oc2c1,23,19,5,9.7*,35,46,9.0*,4
Cn1ccsc1=NC(=O)c1ccc(Cl)cc1,15,37,4,5,.,31,.,.
CC(=O)C1=C(S(=O)(=O)c2ccc(C)cc2)CS(=O)(=O)C1,9,-5,10,9.1*,.,-10,15*,2
O=C(N[C@H]1CC[C@H](CCNS(=O)(=O)Cc2ccccc2)O[C@@H]1CO)c1ccccc1F,.,.,.,.,-1,.,.,.
O=C(NC(=S)Nc1ccccc1)c1ccc(Br)o1,50*,41,15,9.3*,45*,53,13*,6.2*
CC(=O)C(Cl)C(=O)Nc1ccccc1 (stereo unspecified),-2,.,.,8.5*,-9,22,-14,0
O=C(O)c1cc(N/N=C2/CC(c3ccccc3)Oc3ccccc32)ccc1Cl (stereo unspecified),14,-9,-10,10*,.,13,3,2
C[C@H](CO)N1C[C@H](C)[C@H](CN(C)C(=O)Nc2ccccc2)Oc2c(cccc2N(C)C)C1=O,.,.,.,.,-7,.,.,.
Cc1ccc(-n2nnc(-c3cnc4ccccc4c3)n2)cc1,23,-1,10,7,-37,-6,.,.
CO[C@H]1CC[C@H]2CCN(C)C(=O)CCCN(C)C(=O)c3cc(C#N)ccc3OC[C@H]1O2,.,.,.,.,-5,.,.,.
O=C1c2cccc(NCCNCCO)c2C(=O)c2cccc(NCCNCCO)c21,29,-11,-11,10*,.,-81,-16,-1
Cc1ccc(-c2csc3nnc(SCC(=O)Nc4nsc(-c5ccccc5)n4)n23)cc1,.,15,13,-2,-3,7,.,.
SMILES,Wnt bcat act,HSF-1 act,HSF1 inhib,SMARCA2 act,esBAF inh,MITF act,SMARCA2 act conf,GAL4-VP16 Luc
COC(=O)c1ccc(COc2ccccc2/C=C(\C#N)C(=O)Nc2ccc(C)cc2)cc1,.,-8,-4,8.2*,.,23,-3,14*
CNC(=O)C[C@@H]1CC[C@@H]2[C@H](COC[C@H](O)CN2C(=O)Nc2cccc(OC)c2)O1,.,.,.,.,3,.,.,.
COc1cccc2c(=O)c(C(=O)NCc3cccs3)c[nH]c12,?,29,24,10*,?,.,17*,5.9*
COc1ccc(C2/C(=C(/O)c3ccccc3)C(=O)C(=O)N2c2ccccn2)cc1 (stereo unspecified),4,-7,6,10*,5,4,4,1
COc1ccc(CC(=O)OCC(=O)c2c[nH]c3ccccc23)cc1,2,.,.,0,1,-11,.,.
COc1ccc(Nc2nc3cc(-c4sccc4C)sc3c(=O)n2C)cc1OC,-3,.,.,9.3*,7,.,4,8.4*
COc1ccccc1OCCn1nnc2ccccc21,4,-7,10,11*,37,.,7,5
COc1cc(OC)cc(C(=O)Nn2c(C)nc3ccccc3c2=O)c1,.,-11,-4,-3,.,4,.,.
CCNC(=O)COc1ccc(F)cc1C(=O)c1cnn(-c2ccccc2)c1,0,8,0,0,3,-11,.,.
Cc1ccc(Cc2c(-c3ccccc3)nc3c(C)cc(Br)cn23)cc1,-1,.,.,-1,.,.,.,.
CCN(CC)CCCNc1ccc2ncn3c4ccc(O)cc4c(=O)c1c23,11,2,2,8.1*,.,-53,34*,3
C[C@@H]1CN([C@H](C)CO)S(=O)(=O)c2ccc(C#CC3CC3)cc2O[C@H]1CN(C)Cc1ccc(F)cc1,.,.,.,.,-5,.,.,.
Cc1ccc(S(=O)(=O)Nc2ccc3c(c2)CC(=O)N([C@@H](C)CO)C[C@H](C)[C@H](CN(C)S(=O)(=O)c2ccccc2)O3)cc1,.,.,.,.,-2,.,.,.
C[C@H](CO)N1C[C@H](C)[C@@H](CN(C)S(=O)(=O)c2ccc(F)cc2)Oc2ccc(NS(C)(=O)=O)cc2CC1=O,.,.,.,.,-2,.,.,.
CC(NC(=O)/C=C/c1ccco1)c1nc2ccccc2n1Cc1c(Cl)cccc1Cl (stereo unspecified),0,33,23,-3,.,-6,.,.
Cc1nc(N2CCOCC2)nc(Oc2ccccc2)c1[N+](=O)[O-],3,1,-12,11*,.,-4,1,-2
O=C(Nc1ccc2nccnc2c1)Nc1ccccc1Cl,9,25,8,8.9*,20,53,1,6.8*
Cc1ccc(S(=O)(=O)Nc2cccc3c2O[C@H](CN(C)C(=O)Nc2ccccc2)[C@@H](C)CN([C@@H](C)CO)C3=O)cc1,.,.,.,.,5,.,.,.
O=C(Cc1ccccn1)N1[C@H](CO)[C@H]2c3ccccc3NC[C@H]21,.,.,.,.,-1,.,.,.
COCCNC(=O)/C(C#N)=C/c1ccc2c(c1)OCO2,4,-11,-3,9.1*,-1,9,5,2
